High-throughput results deposited in PubChem by several laboratories.
This is a sample that favours compounds with a hit; in the whole collection about 1.9% have one here.
SDO1 yeast rescue: sdo1-depleted yeast growth rescue; S. cerevisiae sdo1-depleted JHY4D growth rescue, OD600 30 h; stronger effect = higher value; pdr5 snq2 efflux-pump mutant strain; 140,000 compounds, 0.21% hits; z-score at 10 µM;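 active = z-score above 3 at both the 24 hr and the 30 hr optical density reads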;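 also: z-score against mean and SD of all compound wells on the same plate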
sEH inh: soluble epoxide hydrolase (human) inhibition | P34913 | recombinant human sEH enzymatic activity assay | inhibition, % at 2 µM | 91,000 compounds, 0.34% hits; in the data active = inhibition above about 80%
Target sequence (P34913 whole entry, looked up): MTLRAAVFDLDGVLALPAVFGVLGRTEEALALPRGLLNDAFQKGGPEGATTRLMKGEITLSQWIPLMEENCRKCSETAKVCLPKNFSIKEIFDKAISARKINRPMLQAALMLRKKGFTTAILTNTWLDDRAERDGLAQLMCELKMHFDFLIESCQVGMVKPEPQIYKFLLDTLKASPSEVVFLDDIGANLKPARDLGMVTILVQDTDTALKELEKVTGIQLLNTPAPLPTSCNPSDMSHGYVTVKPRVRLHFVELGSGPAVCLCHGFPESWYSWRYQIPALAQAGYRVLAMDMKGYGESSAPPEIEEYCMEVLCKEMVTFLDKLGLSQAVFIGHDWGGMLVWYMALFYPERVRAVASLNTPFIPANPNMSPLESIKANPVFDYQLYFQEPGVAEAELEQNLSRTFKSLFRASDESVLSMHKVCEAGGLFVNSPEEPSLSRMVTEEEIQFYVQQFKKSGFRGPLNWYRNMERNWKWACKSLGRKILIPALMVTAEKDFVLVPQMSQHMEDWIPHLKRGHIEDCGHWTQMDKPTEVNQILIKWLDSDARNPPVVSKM
Measles CPE: protection of cells from measles virus | Measles virus-infected cells, CPE protection, absorbance | protection (pct of control), % at 4 µM | 140,000 compounds, 1.5% hits; in the data active = protection mostly above about 24%, no sharp cut-off; inactive = mostly below about 26%
sEH activator: increases human soluble epoxide hydrolase activity. purified human sEH enzymatic activity, activator screen. P34913. activation, % at 2 µM. 91,000 compounds, 0.04% hits. AID 717; in the data active = activation above about 37%
* = called active by the depositor; . = no result given.

SMILES | SDO1 yeast rescue | sEH inh | Measles CPE | sEH activator
CCCCCCC(=O)NC(Nc1ccc(S(N)(=O)=O)cc1)C(Cl)(Cl)Cl (configuration not stated) | -0.22 | 8 | 32* | -6
O=C(NCCN1CCCC1=O)Nc1ccccc1 | 0.61 | -2 | 17 | 2
O=C(NCc1ccc(F)cc1)C(=O)NCC1OCCN1C(=O)c1ccc(Cl)cc1 (configuration not stated) | 0.86 | . | 13 | .
O=C(CSc1n[nH]c(-c2ccccc2O)n1)N1CCCc2ccccc21 | -1.8 | -10 | 10 | 9
O=C(CN1CCC(NC(=O)c2ccco2)CC1)Nc1cccc2ccccc12 | -0.47 | 7 | 9 | -4
COc1ccc(NC(=S)NNC(=O)c2cccs2)cc1 | 1.3 | . | 17* | .
CS(=O)(=O)N1CCCC(C(=O)NCc2ccccc2Cl)C1 (configuration not stated) | 1.2 | 29 | 42* | -29
CCn1nc(CC(=O)Nc2ccc(-n3cnnn3)c(C)c2)c2ccccc2c1=O | 0.8 | 93* | 5 | -92
CCOC(=O)CNC(=O)c1cccnc1 | 1.4 | -4 | 10 | 3
c1ccc(CSc2nnc(-c3cccs3)o2)cc1 | 0.58 | -9 | -1 | 10
CCC(C)[C@H](NC(=O)NCc1ccccc1Cl)C(=O)OC (some centres not stated) | -0.22 | 95* | 16 | -95
O=C(CCN1C(=O)S/C(=C/c2ccc(Cl)cc2)C1=O)N1CCOCC1 | -0.39 | . | 42* | .
Cc1ccc(-c2nnc3ccc(SCC(=O)Nc4cc(C)on4)nn23)cc1 | -0.3 | 2 | 8 | -2
O=C(Cc1ccc(Cl)cc1)Nc1ccc(N2CCN(C(=O)c3ccco3)CC2)c(Cl)c1 | -1.3 | 86* | 5 | -86
Cc1cccc(Cn2cnc3c(nnn3Cc3ccccc3F)c2=O)c1 | -2 | 9 | 14 | -7
O=C(COC(=O)CCCNC(=O)c1ccc(Cl)cc1)NC1CC1 | -0.16 | 2 | 48* | -3
CCOC(=O)C1=NN(N=O)C2(CC(=O)N(c3cc(C)cc(C)c3)C2=O)C1 (configuration not stated) | 0.48 | -3 | 12 | 0
Cc1ccc(OCCCC(=O)Nc2ccccc2C(F)(F)F)cc1 | -0.59 | 6 | 4 | -6
Cc1ccc(CSCCNC(=O)c2ccc(Cl)c(S(=O)(=O)N3CCOCC3)c2)cc1 | -0.97 | 74 | 2 | -73
Cc1ccc(CNC(=O)/C(C#N)=C/c2ccc(C)s2)cc1 | -0.02 | 12 | 20* | -10
CCCCNC(=O)/C=C/c1cccs1 | -0.12 | . | 10 | .
CCCn1nc2cc(C(=O)NCc3ccc(C)cc3)ccc2c1OCC | -0.12 | 11 | 84* | -10
Cc1nn(C)c(C)c1CN(C)S(=O)(=O)c1ccc2ccccc2c1 | -0.7 | 4 | 47* | -4
O=C(NC12CC3CC(CC(C3)C1)C2)N1CC2Cc3cccc(=O)n3C(C2)C1 (configuration not stated) | -0.71 | 86* | 9 | -86
COc1cccc(-n2nc(C(=O)O)c3ccccc3c2=O)c1 | -0.55 | . | 45 | .
SMILES | SDO1 yeast rescue | sEH inh | Measles CPE | sEH activator
CC(C)(C)NS(=O)(=O)c1ccc(NS(C)(=O)=O)cc1 | 1 | -2 | 45* | 5
CCOC(=O)Cc1csc(NC(=O)CC)n1 | -0.04 | . | 7 | .
CCOC(=O)c1ccc(NC(=O)C(CC)CC)cc1 | -0.01 | 5 | 15 | -5
COc1ccc(/C=N/N2CCN(C3c4ccccc4-c4ccccc43)CC2)cc1OC | 0.43 | . | 19 | .
Cn1c(=O)c2c(nc(SCCN3CCOCC3)n2Cc2cccc3ccccc23)n(C)c1=O | -0.07 | -8 | 98* | 8
O=CN1Cc2[nH]c3ccccc3c2N(c2ccc(Cl)cc2)C1=O | 0.88 | -7 | 29 | 9
CC(=O)NCCn1c(SCc2ccccc2C)nc2ccccc2c1=O | -0.26 | -3 | 6 | 4
CC1CN=C(N(C(=O)Nc2ccccc2)c2ccc(F)cc2)S1 (configuration not stated) | -0.87 | 10 | 4 | -12
C=C(C)Cn1c(SCC)nc2ccccc2c1=O | -1 | -7 | 28* | 4
NNc1nc2ccc(Cl)cc2s1 | -0.9 | . | 14 | .
O=C(Cc1cscn1)c1ccc(O)cc1O | 0.53 | . | 36* | .
O=C(OC1CCOC1=O)c1cc(-c2ccc(Br)cc2)nc2ccccc12 (configuration not stated) | -1.9 | 2 | 18 | 1
Cc1cccc2c(=O)cc(C)n(Cc3ccccc3)c12 | -0.73 | . | 36* | .
O=C(NCc1ccccn1)C1CCC(=O)N1C1CCCCC1 (configuration not stated) | 1.2 | -8 | 5 | 6
